Source: PubChem BioAssay
Hedgehog inh – Sonic Hedgehog pathway inhibition. hit rate 2.1% among 22,000. Shh-LIGHT2 Gli-luciferase reporter, 30 h. inhibition, % (concentration not given with the values);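 active = mean inhibition across valid replicates above about 65%, limit read from the data; inconclusive = mean under the limit, yet half or more replicates past it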;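 note: pathway switched on by Shh-conditioned medium diluted 1 in 25 in low serum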
NOMO-1 viab – STK33 inhibitor candidate reducing NOMO-1 cell viability; NOMO-1 AML viability, CellTiter-Glo luminescence, 72 h; inhibition, % (concentration not given with the values); hit rate 7.5% among 37,000; in the data active = inhibition above about 80%; inconclusive = no clear call, values can overlap the other calls
MITF inh – MITF inhibition; TRPM1 promoter luciferase, luminescence, 24 h; inhibition, % (test concentration not listed); hit rate 0.28% among 37,000; AID 2240; in the data active = inhibition above about 85%; inconclusive = no clear call, values can overlap the other calls; inactive = below about 68%;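 note: human melanocyte line stably carrying TRPM1 promoter luciferase reporter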
PD-1 reversal – reversal of PD-1 mediated T-cell inhibition; AID 2316; primary human CD4 T cells, PD-L1 beads, CellTiter-Glo 96 h; activation, % (no concentration beside the values); 29,000 tested, under 10 active; call rule not given here;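 note: 0% = median vehicle wells and 100% = positive control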
YB-1 expression – YB-1 expression inhibition. delta delta Cp (YB-1 minus CDIP) (no concentration beside the values). U2OS, qRT-PCR YB-1 vs CDIP delta delta Cp, 16 h; active compounds read high; zero = DMSO, each unit about twofold. hit rate 0.37% among 30,000;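 active = delta delta Cp rounded down to an integer at or above 3, about 3 SD of DMSO wells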;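 note: higher means less YB-1 transcript or more CDIP transcript relative to DMSO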
* = called active by the depositor; u = inconclusive; x = no result given. Rows were chosen to be rich in hits. Some 7.4% of all compounds tested hit in one or more screens of this group.

SMILES | Hedgehog inh | NOMO-1 viab | MITF inh | PD-1 reversal | YB-1 expression
C[C@H](CO)N1C[C@H](C)[C@H](CN(C)Cc2ccc(C(F)(F)F)cc2)Oc2ccc(NC(=O)Nc3ccc(C(F)(F)F)cc3)cc2C1=O | x | 39 | 24 | 2 | 0.082
C[C@@H]1CN([C@H](C)CO)C(=O)c2cc(NS(=O)(=O)c3ccc(F)cc3)ccc2O[C@H]1CN(C)Cc1ccc(-c2ccccc2)cc1 | x | 97* | 2 | 2 | -1.2
O=c1c(C=Nc2ccccc2)c(Nc2ccccc2)[nH]n1-c1ccccc1 | 17 | 102* | 25 | 4 | -0.37
C[C@H](CO)N1C[C@H](C)[C@H](CN(C)Cc2ccc(C(=O)Nc3ccccc3N)cc2)Oc2ccc(NC(=O)Cn3cnnn3)cc2CC1=O | x | 97* | 0 | 0 | -0.39
O=C(COc1ccccc1[N+](=O)[O-])Nc1ccc(Br)cc1C(=O)O | x | 10 | 14 | 2 | x
COc1ccc(C(O)CNC(=O)/C=C/c2ccccc2)cc1 (configuration not stated) | 32 | 112* | 10 | 0 | 0.056
CC1(C)c2ccccc2N(CCC(N)=O)C12C=Cc1c(ccc3ccccc13)O2 (configuration not stated) | 2 | 88* | 39 | 0 | 0.039
CC(=O)C(Sc1cc(C)nc(N)n1)C(=O)Nc1ccccc1 (configuration not stated) | x | 16 | 11 | -6 | x
C#Cc1cccc(Nc2ncnc3cc(OC)c(OC)cc23)c1 | 28 | 96* | 71 | 1 | 0.16
CCN(CC)c1ccc2cc(C(N)=O)c(=Nc3ccc(F)cc3)oc2c1 | -27 | 94* | 2 | -1 | 0.19
C[C@H](CO)N1C[C@H](C)[C@H](CN(C)Cc2ccccc2)Oc2ccc(NC(=O)Nc3ccccc3)cc2CC1=O | 19 | 63 | -6 | x | 0.094
C[C@@H]1CCCCO[C@@H](CN(C)Cc2ccncc2)[C@@H](C)CN([C@H](C)CO)C(=O)c2cc(NC(=O)C3CCCCC3)ccc2O1 | -18 | 8 | -3 | 0 | 0.16
Cc1coc(C)c1C(=O)CC1(O)C(=O)N(Cc2ccc(Cl)cc2)c2ccccc21 (configuration not stated) | x | 70 | 6 | -2 | x
Cc1cc2nc(Sc3c([N+](=O)[O-])nc(C)n3Cc3ccccc3)[nH]c2cc1C | x | 107* | 32 | -15 | x
O=C(N/N=C/c1ccc([N+](=O)[O-])o1)c1ccc(O)cc1 | 10 | 140* | 61 | -7 | 0.42
COc1ccc(CN2C(=O)C(O)(CC(=O)c3c(C)coc3C)c3ccccc32)cc1OC (configuration not stated) | x | 50 | 22 | x | x
COc1ccc(CN(C)C[C@H]2Oc3ccc(NC(=O)CCCCCC(=O)Nc4ccccc4N)cc3CC(=O)N([C@@H](C)CO)C[C@@H]2C)cc1 | x | 42 | 10 | 1 | 0.42
C[C@@H]1CN([C@@H](C)CO)C(=O)c2cccc(NC(=O)Nc3ccc(C(F)(F)F)cc3)c2O[C@@H]1CN(C)CC1CCCCC1 | 31 | 95* | -1 | -12 | 0.067
C[C@@H]1CN([C@@H](C)CO)C(=O)c2cc(NC(=O)Cc3cn(C)c4ccccc34)ccc2O[C@H]1CN(C)Cc1ccc(Cl)c(Cl)c1 | x | 97* | 41 | -2 | 0.087
C[C@H](CO)N1C[C@H](C)[C@H](CN(C)Cc2ccc(C(=O)O)cc2)Oc2ccc(NS(=O)(=O)c3ccc(F)cc3)cc2CC1=O | x | -4 | -11 | x | 0.22
COc1ccc(NC(=O)Nc2cccc3c2O[C@@H](CN(C)Cc2ccccc2)[C@H](C)CN([C@@H](C)CO)C3=O)cc1 | 11 | 93* | 18 | -4 | -0.033
Cc1noc(C)c1S(=O)(=O)Nc1ccc2c(c1)CC(=O)N([C@@H](C)CO)C[C@H](C)[C@H](CN(C)Cc1ccc(C(F)(F)F)cc1)O2 | 18 | 83* | 8 | -3 | -0.073
COc1ccc(NC(=O)Nc2cccc3c2O[C@@H](CN(C)Cc2ccc(-c4ccccc4)cc2)[C@H](C)CN([C@@H](C)CO)C3=O)cc1 | -21 | 18 | 1 | x | -0.25
C[C@H]1CN([C@@H](C)CO)C(=O)c2cc(NC(=O)Nc3ccc(C(F)(F)F)cc3)ccc2O[C@@H]1CN(C)Cc1ccc(Oc2ccccc2)cc1 | x | 48 | -2 | 1 | 0.15
C[C@H](CO)N1C[C@H](C)[C@H](CN(C)Cc2ccc(Oc3ccccc3)cc2)Oc2ccc(NC(=O)C3CCCCC3)cc2CC1=O | 18 | 48 | 8 | -2 | -0.46
SMILES | Hedgehog inh | NOMO-1 viab | MITF inh | PD-1 reversal | YB-1 expression
COc1ccc(C(=O)Nc2ccc(C)c(C)c2)cc1 | -253 | 23 | 48 | -1 | -0.16
C[C@H]1CN([C@@H](C)CO)C(=O)c2cc(NS(=O)(=O)c3ccc(F)cc3)ccc2O[C@@H]1CN(C)Cc1ccc(-c2ccccc2)cc1 | 28 | 100* | 2 | 0 | -0.18
CC(C)NC(=O)Nc1ccc2c(c1)C(=O)N([C@H](C)CO)C[C@@H](C)[C@@H](CN(C)Cc1ccc(-c3ccccc3)cc1)O2 | 67* | 24 | -5 | 0 | -0.1
C[C@H](CO)N1C[C@H](C)[C@@H](CN(C)S(=O)(=O)c2ccccc2)Oc2c(NC(=O)CCCCCC(=O)Nc3ccccc3N)cccc2C1=O | x | 43 | 1 | 0 | -0.017
C[C@H]1CN([C@@H](C)CO)C(=O)Cc2cc(NS(=O)(=O)c3cccs3)ccc2O[C@@H]1CN(C)Cc1ccc(-c2ccccc2)cc1 | -8 | 89* | 23 | x | 0.043
C[C@@H]1CN([C@H](C)CO)C(=O)c2cc(NS(=O)(=O)c3cccs3)ccc2O[C@@H]1CN(C)Cc1ccc(-c2ccccc2)cc1 | 31 | 113* | 42 | -1 | 0.037
C=C(C)C(=O)O[C@H]1C[C@@]2(C)OC(=CC2=O)/C(COC(C)=O)=C\[C@H]2OC(=O)C(=C)C12 (some centres not stated) | u | 120* | 34 | -13 | -0.35
C[C@H]1CN([C@@H](C)CO)C(=O)Cc2cc(NC(=O)Nc3ccc(C(F)(F)F)cc3)ccc2O[C@@H]1CN(C)Cc1ccc(-c2ccccc2)cc1 | -13 | 127* | 14 | 0 | -0.14
C[C@H]1CN([C@@H](C)CO)C(=O)c2cccc(NC(=O)CCCCCC(=O)Nc3ccccc3N)c2O[C@@H]1CN(C)CC1CC1 | x | 120* | 41 | -1 | 0.17
O=C(OC[C@]12O[C@H]1[C@@H](O)[C@@H]1C=CO[C@@H](O[C@@H]3O[C@H](CO)[C@@H](O)[C@H](O)[C@H]3O)[C@@H]12)c1ccccc1 | 25 | -2 | -22 | 0 | -0.38
CC(C)(C)N1C(=O)c2ccccc2C1=O | x | -2 | 4 | 1 | 0.3
C[C@@H]1CN([C@H](C)CO)C(=O)c2cccc(NC(=O)CCCCCC(=O)Nc3ccccc3N)c2O[C@@H]1CN(C)S(=O)(=O)c1ccc(F)cc1 | x | 72 | -9 | -1 | -0.09
C[C@H](CO)N1C[C@H](C)[C@H](CN(C)Cc2ccc(Cl)c(Cl)c2)Oc2ccc(NC(=O)Cc3cn(C)c4ccccc34)cc2C1=O | -21 | 108* | 39 | -2 | -0.24
CCSc1nc(O)c(C(C)CC)c(=O)[nH]1 (configuration not stated) | 5 | 0 | 8 | 1 | -0.17
Nc1ncnc2c1ncn2C1OC(CO)[C@H](O)[C@@H]1S (some centres not stated) | -8 | -8 | -1 | 0 | 0.24
CCOC(=O)C(N)Cc1ccccc1 (configuration not stated) | -16 | -18 | 3 | 1 | -0.24
